Screening results: PubChem BioAssay, National Center for Advancing Translational Sciences (NCATS)
Sm TGR block: inhibitors of Schistosoma mansoni thioredoxin glutathione reductase. Q962Y6. purified TGR, DTNB reduction, TNB absorbance 405 nm. Potency, µM (doses to about 114 µM), for inactives: at the highest dose activity change, negative = inhibition, hits mostly inhibitors. hit rate 3% among 360,000; further: potency means the concentration at half of the fitted maximal effect; on the % scale 0 is the no-effect control and ±100 the full control effect; nearly all actives have a fitted effect of over 60% in size
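First, TGR (20 nM dispensed) and NADPH were mixed with compound. Second, a 15 min room-temperature incubation followed. Third, further NADPH and then DTNB were added to start the reaction. Finally, TNB absorbance was monitored kinetically.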
FBPA Giardia inh: inhibitors of Giardia lamblia fructose-1,6-bisphosphate aldolase | Potency, µM (series often up to 59.6 µM), inactives show at the highest dose activity, negative = inhibition, hits mostly inhibitors | purified Giardia FBPA | hit rate 0.71% among 290,000; further: potency means the concentration at half of the fitted maximal effect; on the % scale 0 is the no-effect control and ±100 the full control effect; nearly all actives have a fitted effect of over 55% in size
Target sequence (A8B2U2 whole entry, looked up): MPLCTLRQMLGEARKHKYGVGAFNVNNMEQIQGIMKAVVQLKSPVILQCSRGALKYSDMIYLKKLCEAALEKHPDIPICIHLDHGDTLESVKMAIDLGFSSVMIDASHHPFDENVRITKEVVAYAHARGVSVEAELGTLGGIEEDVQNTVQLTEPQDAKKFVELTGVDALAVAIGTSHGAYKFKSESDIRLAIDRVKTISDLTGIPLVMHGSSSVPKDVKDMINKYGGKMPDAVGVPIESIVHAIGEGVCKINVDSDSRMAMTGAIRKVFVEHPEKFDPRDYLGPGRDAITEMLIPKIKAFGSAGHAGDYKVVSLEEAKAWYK
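Giardia FBPA (40 nM reagent) was preincubated 10 min at RT with compound (up to 57.5 uM final), then substrate plus GAPDH/TPI/NAD/arsenate coupling system with diaphorase/resazurin was added; resorufin fluorescence (525/598 nm) was read after 20 min.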
CHX counter: affects cycloheximide protein synthesis inhibition readout, counter-screen; cell reporter, cycloheximide protein synthesis inhibition counterscreen; max response, %; hit rate 12% among 300,000; AID 2314; in the data active means max response mostly above about 13%, no sharp cut-off; inactive means mostly below about 14%; further: read at 38.3 µM for the half of the compounds with a filed dose; 0% is about no effect
LmPK inh: inhibitors of Leishmania mexicana pyruvate kinase; Q27686; purified LmPK, Kinase-Glo ATP luminescence, 1 h; Potency, µM (series often up to 57.5 µM), inactives show top-dose activity change, negative = inhibition, usual class: inhibitors; hit rate 0.37% among 290,000; AID 1721; further: potency means the concentration at half of the fitted maximal effect; on the % scale 0 is the no-effect control and ±100 the full control effect
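Pyruvate kinase activity monitored as ATP production (luciferase luminescence). Conditions: 0.1 nM enzyme, 0.5 mM PEP, 0.1 mM ADP, 1 h, RT; normalized against uninhibited and no-enzyme wells.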
Shiga toxin inh: Shiga toxin inhibition | Vero cells, Shiga toxin protein synthesis inhibition reporter | inhibition, % at 38.7 µM | hit rate 9.2% among 290,000 | AID 2315; in the data active means inhibition mostly above about 28%, no sharp cut-off; inactive means mostly below about 43%; further: 0% is about no effect
TbPYK inhibitor: blocks Trypanosoma brucei pyruvate kinase; Q57TT1; TbPYK enzyme, Kinase-Glo Plus ATP luminescence, 45 min; Potency, µM (highest dose often 76.8 µM), without a hit: at the top dose activity, negative = inhibition, actives largely listed as inhibitors; hit rate 0.12% among 410,000; further: potency means the concentration at half of the fitted maximal effect; on the % scale 0 is the no-effect control and ±100 the full control effect; nearly all actives have a fitted effect of over 50% in size
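Luminescence from Kinase-Glo Plus, added after a 45-minute room-temperature reaction, served as the end-point read-out. The enzyme and substrate were preincubated with compound before ADP (130 uM final) initiated turnover. Concentration-effect curves came from normalized qHTS data.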
An asterisk follows results filed as active; u = inconclusive; x = not tested or not shown; + = active, no number; [ ] = another dose, or the depositor's remark. The sample as a whole holds a higher share of hits than the screen did. Unless noted, the call rests on the fitted dose curve; in most records, active means well fitted curve in the direction sought with a large enough effect; inconclusive means small, poorly fitted or top-dose-only effect, or another doubt; inactive means no such curve, though single readings can be large; an effect the other way counts as inactive or inconclusive.

SMILES | Sm TGR block | FBPA Giardia inh | CHX counter | LmPK inh | Shiga toxin inh | TbPYK inhibitor
CCOC(=O)c1cnc2cc(C)nn2c1-c1ccccc1 | 8% | 2% | -7 | 1% | -17 | -1%
CC(C)CC(=O)Nc1ccc(Oc2ccc3c(c2)C(=O)NC3=O)cc1 | -6% | -13% | -2 | -2% | 4 | -17%
O=c1c(N2CCCCC2)coc2ccccc12 | -20% | 8% | 20* | -19% | 55 | 2%
CCOC(=O)c1cnn(-c2ccccc2)c1-n1cccc1C(=O)C(=O)Nc1ccccc1 | 11% | -7% | 21* | -1% | 43* | 2%
O=C(CNC(=O)c1ccccc1)Nc1ccsc1C(=O)O | 13% | -6% | -2 | -3% | 7 | 1%
Cc1ccc(NC(=O)N2C(=O)C3(OCCO3)c3ccccc32)cc1 | 0% | -9% | 43* | 0% | 93* | -2%
O=C(/C=C/c1ccc(I)cc1)c1ccc(B(O)O)cc1 | x | 1% | 29* | x | 16* | x
c1ccc(C2CC(c3cccs3)=NN2c2ccccc2)cc1 (stereo not given) | 3% | 0% | 33* | -5% | 94* | -9%
COc1ccc2c(c1)OC/C(=C/c1ccc(OC)c(OC)c1)C2=O | x | -5% | x | x | x | x
CSc1cccc(NC(=O)CN(C)S(=O)(=O)c2ccc3c(c2)CCCN3C(C)=O)c1 | 2% | x | x | x | x | 0%
CCSc1nc2ccc(N3C(=O)C4C5C=CC(C5)C4C3=O)cc2s1 (stereo not given) | -1% | -5% | 27* | 3% | 50* | -12%
Cc1cccc(NC(=O)c2cc3ccccc3oc2=O)c1 | -10% | 7% | 41* | -10% | x | 0%
COC(=O)c1ccc(NC(=S)Nc2ccccn2)cc1 | -36% | 1% | 42* | 2% | 73* | -2%
CCCCOC(=O)n1c(=S)oc2cc(Cl)ccc21 | -6% | 0% | 24* | -3% | 101* | -10%
O=C/C(=C\Nc1ccc(Br)cc1)c1nc2ccccc2o1 | 42% | -25% | -4 | 5% | 4 | 5%
Nc1c(C(=O)O)cnn1-c1ccc([N+](=O)[O-])cc1 | 5% | 1% | -3 | 6% | -17 | -2%
Clc1ccc(Nc2nc3cccnc3s2)cc1 | x | -8% | 30* | -1% | 90* | 1%
CC(C)(C)C(=O)Nc1nc(-c2ccccc2)ns1 | 2% | -20% | 58* | 3% | 84* | 3%
CCOC(=O)Nc1nc2ccccc2s1 | 8% | -2% | 31* | -11% | 66* | 1%
O=C(CSc1ccc2nnc(CCNC(=O)c3ccccc3)n2n1)Nc1ccc(F)cc1F | -21% | x | 1 | -10% | -21 | 1%
CC(=O)NCC1CCN(C(=O)C2CCC(=O)N(CCc3cccc(F)c3)C2)CC1 (stereo not given) | 5% | x | -4 | -8% | -6 | 0%
Nc1nc(SCC(=O)c2c(N)n(C3CC3)c(=O)[nH]c2=O)n[nH]1 | 1% | x | x | x | x | -15%
COc1ccc(-c2nnc(N(C)C(=O)C3CCCO3)s2)cc1 (stereo not given) | -2% | -3% | 26* | 0% | + | -17%
COc1ccc(/C=C2\SC(=O)N(CCNC(=O)Cn3cnnn3)C2=O)cc1 | 2% | 5% | 32* | -3% | 157* | -6%
COC(=O)C(C)N1C(=O)S/C(=C\c2ccc(-c3ccc(C(=O)O)cc3C)o2)C1=O (stereo not given) | -2% | 0% | 44* | -2% | 89* | -21%
SMILES | Sm TGR block | FBPA Giardia inh | CHX counter | LmPK inh | Shiga toxin inh | TbPYK inhibitor
COc1ccc(/C=C/C(=O)c2ccccc2)cc1Cn1nnc2ccccc21 | -8% | 0% | 27* | -2% | 27* | 4%
CCN(CC)c1nn2c(=O)c(C(=O)NCc3ccccc3Br)cnc2s1 | 4% | x | x | x | x | 3%
Cc1cc(Nc2nc3ccccc3c3nnc(C)n23)ccc1Br | 9% | x | x | x | x | -3%
C=CCNC(=O)/C(C#N)=C/c1c(C)nn(-c2ccc(Cl)cc2)c1Cl | -13% | 1% | -1 | 3% | -10 | -3%
Cc1ccccc1OCCn1c(C)nc2ccccc21 | 3% | 6% | -1 | 1% | x | 0%
Cc1ccc(NC(=O)Nc2cnccn2)cc1Cl | -2% | 4% | 23* | -1% | 70* | 3%
CC/C(=N\NC(=O)c1c(-c2ccccc2)noc1C)c1ccc(C)o1 | -2% | 17% | -1 | 4% | -9 | -7%
Cc1cccc(-n2c(C)cc(/C=N/O)c2C)c1 | -5% | -7% | -1 | -1% | -3 | -4%
CCc1ccccc1NC(=O)c1cc(-c2cccc(O)c2)on1 | 8% | -7% | 20* | 1% | 61 | -3%
Cc1sc(NC(=O)c2ccc(Cl)s2)c(C(N)=O)c1C | -14% | 14% | 68* | 2% | 103* | -8%
CCc1ccc(N2CSC3=C(C#N)C(c4cccs4)CC(=O)N3C2)cc1 (stereo not given) | -27% | u | 15* | -11% | 35 | u
O=S(=O)(Nc1ccc(N2CCCCC2)cc1)c1ccc(F)cc1 | -28% | -6% | 13* | 5% | 51* | -2%
COc1cc2c(cc1NC(=O)Nc1ccccc1)oc1ccccc12 | 13% | -6% | 1 | 7% | 20 | -6%
CCN(C(=O)Cn1nc(Cc2ccncc2)c2ccccc2c1=O)c1cccc(C(F)(F)F)c1 | 3% | x | x | x | x | 1%
Cc1ccc(S(=O)(=O)N2CCOCC2)cc1C(=O)Nc1ccc(-c2cn3ccsc3n2)cc1 | 2% | -5% | 20* | 0% | 18 | 0%
C#CCOCCOCCOCCNc1nc(N2CCN(C(=O)Cn3cc(CCO)nn3)CC2)nc(N2CCN(C(=O)[C@H](Cc3ccc(O)cc3)n3cc(CCO)nn3)CC2)n1 | x | x | x | x | x | -3%
CC[N+]1(C)[C@@H]2CC[C@H]1CC(OC(=O)[C@H]1CC[C@@](C(=O)OC3C[C@H]4CC[C@@H](C3)[N+]4(C)CC)(c3ccccc3)c3ccccc31)C2 (stereo not given in full) | x | 3%[21.7 µM] | x | x | x | x
CCOC(=O)CNC(=O)CSc1nnc(NC(=O)c2ccc3c(c2)OCO3)s1 | 3% | x | 12* | -14% | 22* | -4%
C=CCc1cc(C)ccc1OCCCC(C(=O)OCC)C(=O)OCC | 2% | 0% | -2 | 0% | 12 | 1%
O=c1c(-c2ccc3c(c2)OCCO3)coc2c(CN3CCOCC3)c(O)ccc12 | 2% | 9% | 39* | 1% | 33* | -6%
CC(C)c1ccc(C2=C(O)c3ccccc3C(=O)C2=O)cc1 | 5% | -19% | -3 | -20% | 10 | -9%
Cc1nc(C)c(-c2ccc(SCc3ccccc3C)nn2)s1 | 4% | 10% | 45* | 8% | 34* | -5%
O=C(CSc1nc2ccccc2[nH]1)Nc1c(F)c(F)c(F)c(F)c1F | 7% | 10% | 11 | 1% | 1 | -2%
